Only a selection was taken, and hits are over-represented in it overall.
Pf Dd2 inh = qHTS Primary assay for Inhibitors of Plasmodium falciparum Dd2 growth in vitro. P. falciparum Dd2 growth, SYBR Green, 72 h. Potency, µM (highest dose often 28.9 µM), without a hit: at the top dose activity, negative = inhibition, usual class: inhibitors. actives 4.3% (n = 120,000). AID 1347417, 2020; active = well fitted inhibition curve with a large enough effect;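 also: plate controls were DMSO vehicle for no effect and reference drug for full effect; nearly all actives have a fitted effect of over 65% in size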
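Readout: SYBR Green fluorescence, 485 nm excitation, 535 nm emission, after ~16 h lysis at 37C. Before that, Dd2-infected red cells (2.5% hematocrit) grew 72 h with compound, 29 uM top final concentration.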
Starred values were filed as active, the others as inactive; i = inactive; [ ] = dose if it differs, or a comment. Potency is read from the fitted curve at half-maximal effect.

SMILES	Pf Dd2 inh
COc1cccc(CN2CC[C@H]3COC(=O)N3c3ccc(OC)cc3C2)c1	11.5%[44.1 µM]
Cn1cc(CN2C[C@H](C(=O)Nc3ccccn3)C[C@@H]2c2cccc(C(F)(F)F)c2)cn1	-22.9%[44.1 µM]
CCn1c(C(=O)NCCc2ccc(OC)c(OC)c2)cc2sc(Cl)cc21	-2.7%
COCCN1CCN(C[C@@H]2C=C(C)[C@H](Cc3nnc(COc4ccc(F)cc4)o3)C[C@H]2C(C)C)CC1	5.01µM*
c1cc(-c2cc(-c3ccc4cn[nH]c4c3)cn3cncc23)ccn1	-1.5%[44.1 µM]
COc1ccc(-c2noc(CSc3nnc(C)n3-c3ccc(C)cc3)n2)cc1OC	-10.4%
COc1ccccc1CN1CCc2nc(C(=O)Nc3ccc(Cl)cc3)oc2CC1	-3.6%[44.1 µM]
CC(C)NC(=O)c1c(-c2ccc(F)cc2)noc1[C@H](C)O	-8.4%[44.1 µM]
COc1ccc(C(=O)Nc2nc3c(s2)C[C@@H]2[C@](C)(CO)[C@H](O)CC[C@@]2(C)[C@@H]3CC(=O)NCc2ccco2)cc1	2µM*
COCCCNc1nc2c(S(=O)(=O)c3ccccc3)nnn2c2ccccc12	1.3%
CCN1Cc2nc(OC)c(CNC(=O)c3cc(C4CC4)[nH]n3)cc2C1=O	i
CSc1nc(NCCOC(C)=O)c(C#N)c(-c2ccc(C(C)(C)C)cc2)n1	10µM*
COc1ccc(-c2noc([C@@H]3C[C@H](NC(=O)c4ccc(F)cc4)CN3C)n2)cc1	i
O=C(CN1CCCC1=O)N1CCC2(CC1)NCCc1c2[nH]c2ccccc12	19.4%
CCOC(=O)c1c(C)[nH]c(C)c1S(=O)(=O)N1CCC(C(=O)Nc2ccc(F)cc2F)CC1	i
Cc1ccc(Cl)cc1NC(=O)CN1C(=O)c2ccccc2Sc2ncccc21	i
Cc1cc(Nc2cccc(C(F)(F)F)c2)nc2ccc(NC(=O)c3cccnc3)cc12	3.55µM*
CCOc1ccc(NC(=O)c2nn(C)c3c2COc2ccccc2-3)cc1	13.9%
CC[C@H]1CN(C(=O)Nc2cccc(C(F)(F)F)c2)CC[C@H]1CC(=O)NC1CC1	i
CCCOc1ccc(C(=O)Nc2c(C(=O)c3ccc(C)cc3)oc3ccccc23)cc1	24.4%
CC(=O)c1cccc(Nc2cc(C)nc3nc(Cc4ccccc4)nn23)c1	-23.5%
CC(C)CCN1CCCC2(C1)C(=NC1CCCC1)NC(=O)N2c1cccnc1 (centres undefined)	-14.5%
Cc1nc(CN2C[C@H](C(=O)NCc3cccc(F)c3)C[C@@H]2c2ccc(F)cc2)cs1	14.1µM*
CN(C)c1cccc(C(=O)NC2CCCN(c3cc(-c4ccccc4)[nH]n3)C2)c1 (centres undefined)	-0.5%
Cc1ccsc1CN1CCC2(CC1)CN(c1ccncn1)CC2CO (centres undefined)	i
SMILES	Pf Dd2 inh
O=C(N1CCN(Cc2ccccc2)CC(O)C1)C1(N2CCCC2)CCCC1 (centres undefined)	4.47µM*
COc1ccc(CNC(=O)C(=O)NCC(c2ccc3c(c2)OCO3)N2CCOCC2)cc1 (centres undefined)	-4.8%
Cc1ccc(N2CCN(C(=O)c3nn(C)c4c3CS(=O)(=O)c3ccccc3-4)CC2)c(C)c1	-13.2%
COc1ccc(CCC(=O)N[C@@H](Cc2ccccc2)C(=O)N2CCCOCCNC(=O)CC2)cc1	-19.9%
COC(=O)C1=C(C)N=C2SC=C(CC(=O)Nc3cc(C)cc(C)c3)N2C1c1ccccc1OC (centres undefined)	7.08µM*
OC[C@@H]1CNC[C@H]1C1CCN(Cc2ccc(F)c(Br)c2)CC1	i
Cc1ccc2nc(COc3ccccc3NC(=O)COc3ccc(F)cc3)cc(=O)n2c1	0.8%
COC1CCC12CCN(C(=O)C1(c3ccccc3)CC1)CC2 (centres undefined)	-21.6%
Brc1ccc(CN2CCC(c3nc4ncccc4[nH]3)C2)cc1 (centres undefined)	-25.9%
COCc1ccc2c(c1)c(OC(C)(C)C(=O)NCCCn1ccnc1)nn2Cc1ccccc1	-13.0%
COc1ccc(CCC(=O)NCc2ccc3c(c2)CCN3C(=O)c2ccc(C)cc2)cc1	20.8%
Cn1c(C(=O)NCCc2ccccn2)nc2nc(-c3ccccc3)c(Cl)cc21	i
COc1ccc(CN2CC3(CCN(C(=O)c4cc(-c5ccc(F)cc5)n[nH]4)CC3)C2=O)cc1	i
Cc1cccc(-c2nc3cc(C)ccc3cc2CN2CCN(CCCO)CC2)c1	i
COc1ccc(-c2c(C)nn3c(C(F)(F)F)cc(-c4ccc(C)cc4)nc23)cc1	19.9%
COc1ccc(OC)c2nc(-c3cccc(Cl)c3)c(CN3CC(O)C3)cc12	-8.8%
Cc1cc(C)c(NC(=O)CSc2nc(-c3ccc(F)cc3)nc3c2Cc2c(CO)cnc(C)c2O3)c(C)c1	10.7%
COC(=O)c1sccc1S(=O)(=O)N(CC(=O)NCc1ccc(F)cc1)c1ccc(C)c(C)c1	20.4%
CC(=O)c1cccc(Nc2c3c(nc4nc(-c5cccs5)nn24)CCCC3)c1	11.2µM*
CCOC(=O)c1ccc(N2C(=O)c3[nH]nc(-c4ccc(OCC)cc4)c3C2c2cccs2)cc1 (centres undefined)	2.82µM*
COc1ccc(C)cc1NC(=O)c1ccc2c(SCC(=O)O)c3c(nc2c1)CCCC3	-29.1%
OC[C@H]1C[C@@H](NCc2cccc3c2OCO3)[C@H](O)[C@@H]1O	12.9%[44.1 µM]
CCCCn1c(C(C)NC(=O)OCc2ccccc2)nc2cccnc21 (centres undefined)	-22.3%
O=C(Cc1cccs1)NC1CCc2nnc(C3CC3)n2CC1 (centres undefined)	i
CNC(=O)N1CCC(C2CCN(C(=O)c3ccc(OC)cc3)C2)CC1 (centres undefined)	9.5%
SMILES	Pf Dd2 inh
COc1cc(CNCc2ccccc2C)ccc1OCC(O)CN1CCC(O)CC1 (centres undefined)	-6.4%
COC[C@H]1CCCN1C(=O)CC[C@H]1CNC(=O)[C@@H]2[C@@H](CCN2Cc2cccs2)N1C	0.7%[44.1 µM]
Cc1ccc(C)c(CN2C(=O)c3ccccc3S(=O)(=O)c3ccc(C(=O)N4CCN(c5ccccc5)CC4)cc32)c1	5.62µM*
O=C(Nc1ccc(-c2nnc3n2CCCC3)cc1)c1ccc[nH]c1=O	-2.0%
COC(=O)[C@@H]1Cc2c([nH]c3ccccc23)[C@H]2C[C@@H](NCCN3CCOCC3)C[C@@H](c3ccc(F)cc3)N21	-15.0%
Cc1ccc(CN2CCC3(CC2)COc2ccccc2CN3)cc1	6.31µM*
COCC(=O)N[C@@H]1CCC[C@@H](C(=O)N(C)Cc2cccnc2)CC(=O)N(C)C1	3.6%[44.1 µM]
Cc1nc2c(c(-c3ccc(O)cc3)n1)CN(Cc1ccccn1)CCC2	i
Cc1ccc(C)c(N2CCN(C(=O)CCC(=O)Nc3ccc4nc(N5CCCCC5)cc(C)c4c3)CC2)c1	i
O=C(CSc1nc(-c2ccc(Cl)cc2)nc2c1Cc1ccccc1O2)N1CCCCC1	32.9%
CC(C)c1nc(-c2ccc(OC3CCNC3)cc2)no1 (centres undefined)	i[5.79 µM]
CCn1cc(S(=O)(=O)c2cccc(Cl)c2)c(=O)c2cc(F)c(N3CCC(C)CC3)cc21	i
COCC(=O)NC[C@@H]1C=C(C)[C@H](Cc2nc3ccccc3n2C)C[C@H]1C(C)C	10µM*
Cc1ccc(CNC(=O)CC2=C3CCCCC3NC2=O)o1 (centres undefined)	8.5%
